# About 6,000 (1.7%) of roughly 350,000 compounds were called active. About 5% were inconclusive and are not listed. No stated cut-off is given here; in the data, active means CPE inhibition above about 20% (passing the limit was not always enough); inconclusive means no clear call, values can overlap the other calls; tested in BHK-21 cells. The list comes from a sample in which actives are over-represented; it also holds similar structures and randomly drawn compounds.
# Experiment: inhibitors of DENV2 cytopathic effect, primary screen, cell-based, plate reader, single concentration (AID 651640);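 further: 0% = median of neutral control wells and 100% = median of positive control wells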
# Details: DENV2-infected cells, cytopathic effect rescue, at 9.99 µM, stronger effect = higher value
row,SMILES,CPE inhibition
1,C[C@@H]1CN([C@H](C)CO)C(=O)c2cccc(NC(=O)Nc3ccc(F)cc3)c2O[C@@H]1CN(C)C(=O)Nc1ccc(C(F)(F)F)cc1,2.25% (inactive)
2,Cc1ccc(CCN2CC(C(=O)NCCc3ccccc3)CC2=O)cc1 (centres undefined),34.2% (active)
3,C[C@H](CO)N1C[C@H](C)[C@@H](CN(C)Cc2ccncc2)Oc2ccc(NC(=O)Nc3ccccc3)cc2C1=O,7.94% (inactive)
4,O=C(Cc1cccnc1)N[C@H]1CC[C@H](CCn2cc(-c3ccccc3F)nn2)O[C@H]1CO,20% (active)
5,C/C=C/c1ccc([C@@H]2[C@H](CO)N(CCC(F)(F)F)C23CN(C(=O)CC)C3)cc1,8.21% (inactive)
6,CN1C(=O)c2cc(NC(=O)C3CCCC3)ccc2OC[C@H]2O[C@@H](CC(=O)NCCc3ccncc3)CC[C@H]21,5.23% (inactive)
7,COc1ccc(NC(=O)N[C@@H]2CC[C@H](CCn3cc(-c4ccc(OC)cc4)nn3)O[C@@H]2CO)cc1,3.46% (inactive)
8,COc1ccc(CN2[C@@H](CO)[C@@H]3c4ccccc4N(C(=O)Nc4ccccc4)C[C@@H]32)cc1,-9.93% (inactive)
9,O=C(Nc1ccccc1F)N1CCCCN2[C@H](CO)[C@@H](c3ccc(-c4cccnc4)cc3)[C@H]2C1,5.39% (inactive)
10,CC(C)C(=O)Nc1ccc2c(c1)C(=O)N(C)[C@@H]1CC[C@@H](CC(=O)NCCc3ccccc3)O[C@H]1CO2,19% (inactive)
11,COc1ccc(CCC(=O)N2CCN(S(=O)(=O)c3ccc(OC)cc3)CC2)cc1,-8.26% (inactive)
12,COc1ccc(S(=O)(=O)N2C[C@@H](O)COC[C@H]3O[C@H](CC(=O)N[C@H]4CCN(Cc5ccccc5)C4)CC[C@@H]32)cc1,13.5% (inactive)
13,O=C(c1ccccc1F)N1C[C@@H]2[C@H](c3ccccc31)[C@H](CO)N2C(=O)C1CCCC1,-9.77% (inactive)
14,Cc1ccc([C@H]2N[C@]3(CCCN(Cc4ccccc4)C3=O)[C@H]3C(=O)N(Cc4ccccc4)C(=O)[C@@H]23)cc1,12.7% (inactive)
15,O=C(CN1CCOCC1)NC[C@@H]1N[C@@H](CO)[C@@H]1c1ccc(-c2ccccc2)cc1,29.8% (active)
16,O=C(CCNC(=O)c1ccc(Br)cc1)NCC(c1ccco1)N1CCCCC1 (centres undefined),81.5% (active)
17,CCN1CCN(CC(=O)c2cc(OC)c(OC)c(OC)c2)CC1,-1.76% (inactive)
18,C[C@@H]1CCCCO[C@@H](CN(C)C(=O)Nc2ccc(F)cc2)[C@H](C)CN([C@@H](C)CO)C(=O)c2cc(NS(=O)(=O)c3ccccc3)ccc2O1,-1.25% (inactive)
19,COc1ccc(S(=O)(=O)N2C[C@@H](O)COC[C@H]3O[C@@H](CC(=O)NCCN4CCCCC4)CC[C@@H]32)cc1,2.39% (inactive)

# Reference: PubChem BioAssay AID651640 (Broad Institute, 2012)
